Source: PubChem BioAssay (several laboratories)
Most compounds without a hit are left out; they make up all but 22% or so of the library.
CYP2C9 act – increases human cytochrome P450 2C9 activity; P11712; recombinant CYP2C9, luciferin-H conversion, luminescence; stronger effect = higher value; factor 1 = untreated enzyme, 0 = blocked; activation factor at 5 µM; 96,000 compounds, 1.4% hits;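 active = activation factor of 2 or more for CYP2C9 at a 5 µM dose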;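 also: 0 = sulfaphenazole-blocked wells and 1 = vehicle-only wells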
Measles CPE – protection of cells from measles virus. AID 841. Measles virus-infected cells, CPE protection, absorbance. 140,000 compounds, 1.5% hits. protection (pct of control), % at 4 µM; in the data active = protection mostly above about 24%, no sharp cut-off; inactive = mostly below about 26%
CYP2C9 inhib – human CYP2C9 inhibition; P11712; CYP2C9 Supersomes, luciferin-H conversion, luminescence; inhibition, % at 5 µM; 96,000 compounds, 20% hits; AID 777;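 active = blocking of liver enzyme CYP2C9 beyond about 50% at 5 µM, limit read from the data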
CYP2C19 inhib – human CYP2C19 inhibition; P33261; CYP2C19 Supersomes, luciferin-H EGE luminescence, 30 min; inhibition, % at 5 µM; 96,000 compounds, 21% hits; AID 778;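 active = CYP2C19 inhibition above a set limit at 5 µM in the primary screen, cut at about 50% in these data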;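 also: plate controls were negative control wells for no effect and 2.5 mM tranylcypromine positive control for full effect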
Target sequence (P33261 whole entry, looked up): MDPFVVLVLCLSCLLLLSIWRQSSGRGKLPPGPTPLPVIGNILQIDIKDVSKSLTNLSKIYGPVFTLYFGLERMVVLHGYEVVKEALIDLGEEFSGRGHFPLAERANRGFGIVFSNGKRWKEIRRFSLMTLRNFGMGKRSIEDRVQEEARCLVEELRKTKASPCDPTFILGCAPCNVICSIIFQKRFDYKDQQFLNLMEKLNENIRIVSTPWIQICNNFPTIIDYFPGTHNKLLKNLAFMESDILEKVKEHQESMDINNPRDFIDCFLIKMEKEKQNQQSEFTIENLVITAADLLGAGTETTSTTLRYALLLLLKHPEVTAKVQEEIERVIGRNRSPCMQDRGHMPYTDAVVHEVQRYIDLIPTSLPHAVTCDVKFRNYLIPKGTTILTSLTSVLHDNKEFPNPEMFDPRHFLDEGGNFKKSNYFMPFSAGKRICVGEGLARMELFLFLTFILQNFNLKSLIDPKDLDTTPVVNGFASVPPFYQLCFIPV
CYP2C19 activ – activators of human cytochrome P450 2C19 | P33261 | recombinant CYP2C19, luciferin-H EGE luminescence; stronger effect = higher value; 0 = fully inhibited enzyme, 1 = untreated enzyme | activation factor at 5 µM | 96,000 tested, under 10 active;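 active = activation factor of at least 2 at 5 µM in the primary screen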;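 also: 0 = wells with 2.5 mM tranylcypromine and 1 = vehicle-only wells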
An asterisk follows results filed as active; / = not tested or not shown.

SMILES	CYP2C9 act	Measles CPE	CYP2C9 inhib	CYP2C19 inhib	CYP2C19 activ
Cc1cccc(C)c1OCC(O)CNS(=O)(=O)c1ccccc1C(=O)N1CCOCC1 (stereo not drawn)	/	20	/	/	/
CCOc1ccccc1Nc1ccc(C(=O)O)cc1NC(C)=O	1	3	-1	1	1
COc1ccc(/C(C)=N/NC(=S)NCc2ccco2)cc1	/	25	/	/	/
NC(=NCCc1c[nH]c2ccccc12)NS(=O)(=O)c1cc(F)ccc1F	/	21	/	/	/
CCc1cc(-c2n[nH]c(=S)n2Cc2ccccc2)cs1	0.5	11	46	51*	0.5
CCN(CC)S(=O)(=O)c1cccc(-c2nnc(SCc3nc4ccccc4s3)o2)c1	0.9	5	10	93*	0.1
O=C1CCN(S(=O)(=O)c2ccccc2)C2CCCCC12 (stereo not drawn)	0.6	11	36	94*	0.1
CC(=O)Nc1cccc(C(=O)N2CCN(Cc3ccccc3)CC2)c1	0.9	19	13	96*	0
CN1C(=O)/C(=C2\SC(N3CCCCCC3)=NC2=O)c2ccccc21	2.7*	2	-170	45	0.6
COc1ccc(Cl)cc1NC(=O)Cn1cccc1	2.8*	34*	-178	36	0.6
CC(=O)C1=NN(c2ccccc2)C(c2cccs2)N1c1ccc(N(C)C)cc1 (stereo not drawn)	0.7	17	32	34	0.7
CN(C)S(=O)(=O)c1ccc(S(=O)(=O)Nc2ccc3c(c2)oc2ccccc23)cc1	0.7	8	28	-18	1.2
COc1ccc(OC)c(NC(=O)c2ccc(CN3CCOCC3)cc2)c1	2*	5	-96	21	0.8
Cc1ccccc1C(=O)Nc1ccc2nc3n(c(=O)c2c1)CCC3	1	1	-4	-14	1.1
COc1ccc(N(CC(=O)NCc2ccco2)S(C)(=O)=O)cc1OC	0.5	14	50	83*	0.2
O=[N+]([O-])c1cc(-c2nc(-c3ccncc3)no2)ccc1Cl	/	8	/	/	/
COCCN(CCOC)S(=O)(=O)c1ccc(C(=O)Nc2nnc(C)o2)cc1	1.1	2	-12	-18	1.2
COC(=O)c1cccnc1-n1c(=O)c2cccnc2n(Cc2ccc(Cl)cc2)c1=O	0.7	5	30	59*	0.4
Cc1ccc(NC(=O)CN2CCN(c3ccccn3)CC2)c(Cl)c1	0.1	22	86*	55*	0.5
CCCCCCNC(=O)CC(NS(=O)(=O)c1ccc(OC)cc1)C(C)C (stereo not drawn)	/	3	/	/	/
O=C(NC1CCc2ccccc21)C1CCN(S(=O)(=O)c2ccc(Cl)cc2)CC1 (stereo not drawn)	/	17	/	/	/
Cc1nnc(NC(=O)c2ccc(S(=O)(=O)N(C)Cc3ccccc3)cc2)o1	0.2	14	78*	-11	1.1
Cc1nc(S(=O)(=O)N(C)c2ccccc2)c(C#N)c(C)c1Cl	1.1	11	-8	14	0.9
O=C(C1CCCCC1)N1CCC(c2nc3c(nnn3Cc3c(F)cccc3Cl)c(=O)[nH]2)CC1	/	6	/	/	/
CCCCC(=O)NC(c1ccco1)c1c(O)ccc2ccccc12 (stereo not drawn)	0.3	7	70*	49	0.5
SMILES	CYP2C9 act	Measles CPE	CYP2C9 inhib	CYP2C19 inhib	CYP2C19 activ
Cc1cc(/C=C(\C#N)c2nc3ccccc3[nH]2)c(C)n1C	/	4	/	/	/
O=c1[nH]c(CSc2nnc(-c3ccncc3)n2Cc2ccco2)nc2ccccc12	0.4	5	56*	47	0.5
COc1ccc(N(C)S(=O)(=O)c2cccc(C(=O)Nc3ccc(-n4cnnn4)cc3)c2)cc1	0.2	20	85*	70*	0.3
CCOC(=O)N1CCN(c2c(NCc3ccccn3)c(=O)c2=O)CC1	1.2	4	-17	27	0.7
O=C(Oc1ccccc1)c1cccc(COC(=O)c2cnccn2)c1	0.6	3	40	41	0.6
CCOC(=O)N1CCN(C(=O)c2ccc3c(c2)sc2nc(-c4ccc(OC)cc4)cn23)CC1	0.6	63*	45	39	0.6
COc1ccc2nc(C)cc(SCC(=O)NNC(=O)COc3ccc(C)cc3)c2c1	1	9	2	12	0.9
COc1ccccc1CNc1ccc(C(=O)O)cc1	1.1	25	-6	-4	1
COC(=O)c1ccccc1NC(=O)CSc1nc(O)cc(=O)n1C1CCCC1	0.3	6	74*	28	0.7
CCCCN(Cc1ccco1)C(=O)c1cc2c(=O)[nH]c3ccc(C)cc3c2s1	0.3	11	72*	50*	0.5
CCOC(=O)N1CCN(C(=O)C(=O)Nc2ccc3nc4n(c(=O)c3c2)CCCCC4)CC1	0.5	3	52*	28	0.7
O=C(Oc1ccccc1OC(=O)N1CCOCC1)N1CCOCC1	1	4	-4	8	0.9
CCCCc1c(O)nc(SCC(=O)N2CCCCC2)n(-c2ccccc2C)c1=O	1.1	20	-11	8	0.9
NC(=O)NCC12CC3CC(CC(C3)C1)C2	1.1	2	-6	1	1
Cc1nn(Cc2ccccc2Cl)c(C)c1C(=O)N1CCN(c2ccccc2)CC1	0.3	14	72*	62*	0.4
COC(=O)c1cccc(NC(=O)C2COc3ccccc3O2)c1 (stereo not drawn)	0.4	3	60*	67*	0.3
COC(=O)c1ccc(NC(=O)C(C)Oc2ccccc2)cc1 (stereo not drawn)	0.2	14	84*	42	0.6
Cc1cccc(Cc2cnc(NC(=O)c3ccc(C)o3)s2)c1	0.9	4	12	39	0.6
CSCCC(NC(=O)c1ccccc1)C(=O)Nc1ccc(C)cc1 (stereo not drawn)	/	8	/	/	/
CCOC(=O)c1ccc(NC(=O)CSc2nnc(COc3ccccc3)n2C)cc1	1	24	2	14	0.9
CC(C)CCNC(=O)C1CC(c2cccc([N+](=O)[O-])c2)=NO1 (stereo not drawn)	1.4	8	-43	23	0.8
CCOc1ccc(-c2cc(C(=O)NN3CCN(C)CC3)c3cc(Cl)ccc3n2)cc1	/	4	/	/	/
CCC(=O)NCCc1nc2ccccc2[nH]1	1	10	2	22	0.8
CCCCOC(=O)C1[C@H]2C(=O)N(c3ccccc3CC)C[C@]23C=C[C@H]1O3 (stereo partly drawn)	1.3	19	-25	-1	1
CC(C)N(Cc1nc(-c2ccccc2)no1)C(=O)C(C)(C)C	0.6	8	44	52*	0.5
S=C(NCc1cccs1)Nc1ccccc1Cl	/	9	/	/	/
CCOC(=O)NC(=O)CSc1nc2ccc(OCC)cc2[nH]1	0.9	0	9	15	0.9
CCn1c(-c2ccccc2Cl)nn(CC(=O)Nc2ccc(OC)cc2)c1=S	0.4	6	60*	56*	0.4
Cc1ccc(CSCc2nnc(SCC(=O)N3CCN(c4ccccc4)CC3)n2C)cc1	0.2	8	78*	60*	0.4
CCOC(=O)c1c(C)[nH]c(C(=O)CSc2ccc(Cl)cc2)c1C	0.3	16	71*	29	0.7
